Shown are actives, neighbours in structure and some others; about 1.1% of the full set was active somewhere.
RecA splice inh – Mtb RecA intein splicing inhibitors, primary screen, biochemical, fluorescence, HTS; Protein RecA (Mycobacterium tuberculosis (strain ATCC 25618 / H37Rv)), P9WHJ3; cell-free RecA intein splicing; inhibition, % (test concentration not listed); 290,000 compounds, 0.75% hits; in the data active = inhibition above about 30%; inconclusive = no clear call, values can overlap the other calls;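 also: 0% = vehicle wells and 100% = reference inhibitor control wells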
Target sequence (P9WHJ3 whole entry, looked up, canonical isoform): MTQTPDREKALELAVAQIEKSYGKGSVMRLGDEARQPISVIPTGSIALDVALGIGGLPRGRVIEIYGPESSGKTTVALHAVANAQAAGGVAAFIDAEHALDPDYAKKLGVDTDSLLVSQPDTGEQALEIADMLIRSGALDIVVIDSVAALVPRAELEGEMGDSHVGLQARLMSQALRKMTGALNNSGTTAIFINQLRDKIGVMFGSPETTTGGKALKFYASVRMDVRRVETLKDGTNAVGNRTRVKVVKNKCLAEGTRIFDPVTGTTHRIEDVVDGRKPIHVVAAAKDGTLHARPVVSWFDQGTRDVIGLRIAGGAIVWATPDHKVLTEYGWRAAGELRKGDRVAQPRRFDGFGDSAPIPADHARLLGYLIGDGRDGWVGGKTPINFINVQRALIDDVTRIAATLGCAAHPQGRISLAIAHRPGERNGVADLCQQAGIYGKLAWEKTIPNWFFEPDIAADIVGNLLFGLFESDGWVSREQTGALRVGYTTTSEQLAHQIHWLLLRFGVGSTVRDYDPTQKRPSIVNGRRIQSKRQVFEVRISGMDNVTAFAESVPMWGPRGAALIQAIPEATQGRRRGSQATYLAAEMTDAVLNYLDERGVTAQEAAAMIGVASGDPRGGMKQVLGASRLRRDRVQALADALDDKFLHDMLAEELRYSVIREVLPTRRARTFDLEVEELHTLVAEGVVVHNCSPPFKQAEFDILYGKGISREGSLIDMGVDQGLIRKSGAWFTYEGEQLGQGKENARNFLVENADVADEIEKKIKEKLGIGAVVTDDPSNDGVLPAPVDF
Y pestis TopoI – Yersinia pestis topoisomerase I inhibitors, primary screen, biochemical, cleavage product accumulation, plate reader, single point; activity, % at 10 µM; Y. pestis Topo-I cleavage product accumulation; 360,000 compounds, 0.064% hits; DNA topoisomerase I (Yersinia pestis CO92); in the data active = activity above about 50%, passing the limit was not always enough; inconclusive = no clear call, values can overlap the other calls
BJeLR viability – MLPCN primary cell-based screen for lethality selective to Ras in HRASV12 cells; 300,000 compounds, 0.17% hits; AID 1554, 2009; inhibition, % (test concentration not listed); BJeLR (HRASV12) viability, CellTiter-Glo ATP luminescence, 48 h; in the data active = inhibition above about 50%; inconclusive = no clear call, values can overlap the other calls
CCHF vOTU inh-1 – CCHFV vOTU protease inhibitors, primary screen, biochemical, Pep-AMC substrate, fluorescence; AID 651958, 2012; 370,000 compounds, 0.55% hits; Crimean-Congo hemorrhagic fever virus L polyprotein viral ovarian tumor (vOTU) protease …; inhibition, % at 11.5 µM; also: 0% = vehicle wells with enzyme and 100% = no enzyme wells
Mtb bLac sens – beta-lactam sensitization of Mtb H37Rv, H37Rv; AID 434955, 2010; 330,000 compounds, 0.27% hits; M. tuberculosis H37Rv growth with meropenem, percent inhibition; inhibition, % at 25 µM; call rule not given here;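 also: growth measured after seven days incubation then overnight dye step; 0% = bacteria only wells and 100% = bacteria with antibiotic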
BioA inh – M. tuberculosis BioA enzyme inhibitors, primary screen, biochemical, plate reader, single point, HTS | 360,000 compounds, 0.096% hits | inhibition, % at 9.99 µM | purified M. tuberculosis BioA enzyme | 7,8-diaminopelargonic acid synthase BioA (Mycobacterium tuberculosis) | AID 602481, 2012; in the data active = inhibition above about 40%; inconclusive = no clear call, values can overlap the other calls
CCHF vOTU inh-2 – CCHFV vOTU protease inhibitors, confirmation, biochemical, Pep-AMC substrate, fluorescence; shares compounds with CCHF vOTU inh-1; Recombinant CCHFV vOTU; inhibition, % at 11.5 µM; 1,900 compounds, 17% hits
* = called active by the depositor. Rule as the data show it, unless noted: active = inhibition above about 30%; inactive = the rest.

Screening CCCC#Cc1cnc2c(c1)C(=O)N([C@@H](C)CO)C[C@@H](C)[C@@H](CN(C)C(=O)Cc1ccncc1)O2 returned BioA inh -1.0.
For CCCCN(C)C(=O)c1ccc(Nc2nc(C(N)CCc3ccccc3)cs2)nc1 (stereo unspecified) the results were Y pestis TopoI -0.3, CCHF vOTU inh-1 25.1 and BioA inh -1.8.
`Cc1ccc(S(=O)(=O)N(C)C[C@@H]2Oc3c(NC(=O)C4CCOCC4)cccc3C(=O)N([C@@H](C)CO)C[C@H]2C)cc1` gave BioA inh -1.3.
`CC(C)Cn1c(N)c(C(=O)COC(=O)c2c(O)c(Cl)cc(Cl)c2Cl)c(=O)n(C)c1=O` gave Y pestis TopoI -7.0, CCHF vOTU inh-1 41.1*, Mtb bLac sens 0.5, BioA inh 0.3 and CCHF vOTU inh-2 -5.3.
`Cc1noc(C)c1S(=O)(=O)Nc1ccc2c(c1)C(=O)N([C@H](C)CO)C[C@H](C)[C@@H](CN(C)Cc1ccc(Oc3ccccc3)cc1)O2` gave BioA inh -1.1.
`Cc1ccc(NN=C2c3ccccc3-c3ccccc32)cc1` gave RecA splice inh -1.4, Y pestis TopoI -25.9, BJeLR viability -3.7, CCHF vOTU inh-1 34.7*, Mtb bLac sens 98.7 and CCHF vOTU inh-2 -11.0.
`CC(=O)Nc1ccc(S(=O)(=O)NC2=C(N3CCN(C)CC3)C(=O)c3ccccc3C2=O)cc1` gave RecA splice inh 6.7, Y pestis TopoI -4.3, BJeLR viability 7.2, CCHF vOTU inh-1 52.8*, Mtb bLac sens -2.0, BioA inh 0.5 and CCHF vOTU inh-2 29.5*.
CCOC(=O)N=Nc1c2ccccc2c2nc3no[nH]c3nc12 was read as Y pestis TopoI 19.6, BJeLR viability 53.8*, CCHF vOTU inh-1 58.5*, BioA inh -1.6 and CCHF vOTU inh-2 85.7*.
Screening COc1ccc(C#Cc2ccc3c(c2)[C@H]2[C@H](CCN2C(=O)NC(C)C)[C@H](CO)N3C)cc1 returned BioA inh 2.6.
Screening O=C(Nc1cc([N+](=O)[O-])ccc1O)NC1CCS(=O)(=O)C1 (stereo unspecified) returned Y pestis TopoI 3.8, CCHF vOTU inh-1 35.8*, Mtb bLac sens -6.2, BioA inh 0.6 and CCHF vOTU inh-2 -6.0.
Screening Cn1c2ccccc2c2cc(/C=N/NC(=O)c3cc(O)ccc3O)ccc21 returned RecA splice inh -2.6, Y pestis TopoI 6.0, BJeLR viability -15.8, CCHF vOTU inh-1 51.0*, Mtb bLac sens 0.0, BioA inh 1.0 and CCHF vOTU inh-2 64.1*.
C[C@H](CO)N1C[C@H](C)[C@@H](CN(C)S(=O)(=O)c2ccc(F)cc2)OCCCC[C@H](C)Oc2ccc(NC(=O)CCC(F)(F)F)cc2C1=O was read as BioA inh -3.2.
Screening CC(=O)O[C@H]1C=C[C@@H](C#Cc2ccc(C(C)(C)C)cc2)O[C@@H]1COC(=O)Nc1ccccc1 returned CCHF vOTU inh-1 5.5.
C[C@@H]1CN([C@@H](C)CO)C(=O)c2cc(-c3cccnc3)cnc2O[C@H]1CN(C)C was read as BioA inh 0.3.
`CC(C)(C)CC(C)(C)NC(=O)CSCC(=O)Nc1ccc2ccccc2c1` gave RecA splice inh 4.4, Y pestis TopoI -4.0, BJeLR viability -4.2, CCHF vOTU inh-1 30.2*, Mtb bLac sens 86.5, BioA inh -1.0 and CCHF vOTU inh-2 12.2.
For CC(C)NC(=O)N(C)C[C@@H]1Oc2c(NC(=O)Nc3ccccc3)cccc2C(=O)N([C@@H](C)CO)C[C@H]1C the results were BioA inh 2.8.
For COc1ccc(NC(=O)Nc2ccc3c(c2)[C@@H]2C[C@@H](CC(=O)NCC4CC4)O[C@H](CO)[C@@H]2O3)cc1 the results were BioA inh 0.2.
Screening CC(Nc1cccc2ccccc12)C(=O)N/N=C/c1ccccn1 (stereo unspecified) returned RecA splice inh 4.4, Y pestis TopoI -12.4, BJeLR viability 0.0, CCHF vOTU inh-1 114.3*, Mtb bLac sens 31.5, BioA inh -1.7 and CCHF vOTU inh-2 -3.9.
For N#Cc1c(-c2cccs2)nc(SCC(=O)c2cccs2)[nH]c1=O the results were RecA splice inh 2.9, Y pestis TopoI 1.0, BJeLR viability 1.5, CCHF vOTU inh-1 31.4*, Mtb bLac sens -8.6, BioA inh 24.1 and CCHF vOTU inh-2 -3.3.
C[C@H]1CN([C@@H](C)CO)C(=O)Cc2cc(NC(=O)Nc3ccc(F)cc3)ccc2O[C@@H]1CN(C)C(=O)Nc1cccc2ccccc12 was read as BioA inh 0.5.
`O=C(CCCC(=O)N/N=C\c1ccccn1)N/N=C\c1ccccn1` gave RecA splice inh 0.1, Y pestis TopoI 3.1, BJeLR viability 4.6, CCHF vOTU inh-1 -9.1 and Mtb bLac sens 6.0.
For CC(C)CCCCCCNC(=S)Nc1ccc(S(=O)(=O)N2CCOCC2)cc1 the results were RecA splice inh 1.4, Y pestis TopoI 10.9, BJeLR viability 3.1, CCHF vOTU inh-1 31.0*, Mtb bLac sens 5.9, BioA inh -0.4 and CCHF vOTU inh-2 10.9.
`CC(C)c1ccc(C(c2c(O)c3ccccc3oc2=O)c2c(O)c3ccccc3oc2=O)cc1` gave Y pestis TopoI -11.7, CCHF vOTU inh-1 37.3* and CCHF vOTU inh-2 -6.8.
For CC(=O)c1ccc(NC(=O)COC(=O)C2C3CC4OC(=O)C2C4C3)cc1 (stereo unspecified) the results were RecA splice inh 2.2, Y pestis TopoI -0.5, BJeLR viability 3.7, CCHF vOTU inh-1 12.2, Mtb bLac sens -2.5 and BioA inh 7.2.
Screening O=C(O)CN1C(=O)/C(=C\c2ccccc2OCc2ccc(F)cc2)SC1=S returned RecA splice inh 8.3, Y pestis TopoI 6.1, BJeLR viability 7.1, CCHF vOTU inh-1 35.1*, Mtb bLac sens 0.3, BioA inh 7.6 and CCHF vOTU inh-2 6.9.
Screening COc1cc(CNC(=O)Nc2nc(C(N)Cc3ccc(C(F)(F)F)cc3)cs2)cc(OC)c1OC (stereo unspecified) returned Y pestis TopoI -8.5, CCHF vOTU inh-1 30.6*, BioA inh 0.4 and CCHF vOTU inh-2 -19.4.

Source: PubChem (several laboratories)
